The campaign covered roughly 48,000 compounds. About 13,000 (27%) showed an effect of 50% or more. The list shows a part of the results.
Each compound was assayed on Wolbachia pipientis (assay: Anti-Wolbachia Cell-Based Screen). Details: 5 µM.
Format: functional
Set-up: scale not given: in the data most compounds retested in dose-response had high values

SMILES | Percent Effect
Cc1cc(C(=O)N(C)C2CCS(=O)(=O)C2)c2ccc(F)cc2n1 (stereo not drawn) | -24.13%
C[C@@H]1CN(C(=O)c2ccc(C#N)nc2)CC[C@@]1(O)C1CCOCC1 | -17.54%
Cc1nnc(N2CCN(C)C3(CCC(=O)N(CCO)CC3)C2)s1 (stereo not drawn) | -2.989%
COCc1c(C(=O)N2CCCC(C(=O)c3nccn3C)C2)noc1C (stereo not drawn) | -5.481%
CN(Cc1nccn1CC(F)(F)F)C(=O)c1ccc2c(c1)OCO2 | 110.7%
COCCOc1ccc(NC(=O)C2CC(=O)N(C(C)C)C2)cn1 (stereo not drawn) | 102.1%
Cc1cnn(CC2CN(CCN3CCCC3=O)CCO2)c1 (stereo not drawn) | -2.569%
N#Cc1cccc(OCCN2CCCC(c3noc(C4CC4)n3)C2)c1 (stereo not drawn) | -47.81%
CC(=O)c1cccc(S(=O)(=O)NCC(C)(O)c2cccs2)c1 (stereo not drawn) | 1.748%
COc1ccc(C(=O)NS(=O)(=O)c2ccc(CNC(C)=O)s2)cc1 | -0.9731%
COc1ccc(C)cc1-c1csc(Cn2ccc(=O)[nH]c2=O)n1 | -13.88%
CN(CCc1ccccc1)Cc1cc(C(=O)N2CCN(C)C(=O)C2)no1 | 103.8%
Cn1cc(N2CCCC(Oc3ccc(F)cc3Cl)C2=O)cn1 (stereo not drawn) | 5.607%
CC(=O)N1N=C(Cc2ccccc2)OC1C(=O)NCC(=O)OC(C)(C)C (stereo not drawn) | 112%
O=C(NCCN1CCC(c2cccs2)CC1)c1ccc(F)cc1Cl | 122.6%
Cc1nc(CN2C(=O)CC3(CCN(C(N)=O)CC3)c3ccccc32)cs1.O=C(O)C(F)(F)F | -9.244%
Cl.Fc1cccc(F)c1Cn1c(C2CCNCC2)cc2cccnc21 | 115.5%
CC(=O)N1CCC2(CC1)CN(C(=O)c1ccc3c(c1)OCO3)C2 | -7.452%
Cc1nc(C2(NCc3c(C)nn(C)c3N3CCOCC3)CCC2)no1 | -14.17%
CNC(=O)c1cccc(CN2CCC(N(C)Cc3nnc(C)o3)C2)c1 (stereo not drawn) | 0.9226%
CC(C)(C)c1nc(CN2CCCC2CCc2ccccc2)no1 (stereo not drawn) | 0.152%
CSCC[C@H](N)C(=O)N1CC(Oc2ccccc2C)C1 | -5.947%
COCCN1CCC(CNC(=O)Nc2ccc(SC(F)(F)F)cc2)C1 (stereo not drawn) | -1.712%
CCc1nc(CN2CCCN(C(=O)c3cc(C)on3)CC2)cs1 | -3.396%
CN(C)CCNC(=O)c1cc2n(n1)CCN(C(=O)c1ccc[nH]1)C2 | -27.47%
CC(C)(C)n1ncc2c1NC(=O)CC2c1ccsc1 (stereo not drawn) | 12.08%

SMILES | Percent Effect
COCC1N(S(=O)(=O)c2cn(C)cn2)[C@H]2CC[C@]1(O)CC2 (stereo partly drawn) | 116.2%
Cc1ccsc1C(=O)N1CCC(Nc2cccnc2)CC1 | 82.28%
CN(C)C(=O)CO[C@H]1CN(Cc2ccccc2)[C@@H]2CCCO[C@H]12.O=C(O)C(F)(F)F | 0.8065%
CC(=O)c1c(F)cccc1N1CCC(Cc2cccnc2)CC1 | -2.782%
CCCc1c(C(=O)N2CCN(c3ncccn3)CC2)cnn1C | -7.534%
Cc1occc1C(=O)N1C[C@@H]2[C@@H](C1)OCC(=O)N2Cc1cccnc1.O=C(O)C(F)(F)F | -5.789%
CC(C)(C)CC(=O)N1CSCC1C(=O)NCc1cccc(C#N)c1 (stereo not drawn) | -25.6%
Cl.O=C(c1ccnc(C2CCNCC2)c1)N1CCCOCC1 | 107.9%
CC(C)(C)n1cc(C#N)cc1NC(=O)CCNC(=O)c1ccco1 | -15.76%
Cn1ccc(C(=O)N2CCOC3(COCCN(CC4CC4)C3)C2)n1.O=C(O)C(F)(F)F (stereo not drawn) | 108.5%
Cc1ccc(-c2nnc(CN3CC[C@H](CO)[C@@H](O)C3)o2)n1C | -9.968%
CC1N(c2cnn(C)c2)C(=O)COC12CCN(Cc1ccco1)CC2.O=C(O)C(F)(F)F (stereo not drawn) | 117%
CC(C)CNc1nccc(-c2cnc3sc(Cl)cn3c2=O)n1 | 98.56%
Cn1cccc1C(O)CNC(=O)COc1ccccc1F (stereo not drawn) | -2.595%
CCCC(C)NC(=O)c1ccc(-c2ccco2)[nH]c1=O (stereo not drawn) | 12.91%
CS(=O)(=O)N1CCC[C@H]1c1ncnn1-c1ccc2c(c1)OCO2 | 23.33%
Cc1cccc(C2(CNC(=O)CCNS(C)(=O)=O)CCCC2)c1 | 4.767%
CSc1ncc(C(=O)N2C[C@@H](NC(C)=O)[C@H](c3ccc(C)cc3)C2)cn1 | -0.9583%
Cc1cc(C)c(N(CC(O)CNCc2ccco2)S(C)(=O)=O)c(C)c1.O=C(O)c1ccccc1 (stereo not drawn) | 101.1%
CN(Cc1ccc(-n2ccnc2)cc1)Cc1ncc[nH]1 | -4.002%
CC(c1nc(C(C)(C)C)no1)N1CCN(Cc2ccc(C#N)cc2)CC1 (stereo not drawn) | 107.5%
COc1ccc([C@@H]2CN(c3cc(OC)ncn3)C[C@H]2N(C)C)cc1 | 11.08%
O=C(c1cc(COc2ccc3c(c2)OCO3)[nH]n1)N1CCCCO1 | 18.38%
CCCN1CCC(CC(=O)NCc2cc(C)nn2C)CC1 | -10.83%
Cc1ccc(C(=O)NCC2CCN(C)c3ccccc32)c(=O)[nH]1 (stereo not drawn) | -6.721%
COc1ccc(S(=O)(=O)N2C[C@H](OC)[C@]3(CCCO3)C2)cc1 | 124.9%

SMILES | Percent Effect
Cn1ccnc1C1CCCN(C(=O)c2ccc3nccnc3c2)C1 (stereo not drawn) | 95.06%
Cc1ccc(F)c(NS(=O)(=O)c2cc(C(=O)O)oc2C)c1 | 98.71%
Cc1nc(C)n(CC2CCCN2CCc2cccs2)n1 (stereo not drawn) | -19.79%
CN(C)[C@@H]1CN(Cc2ccccn2)C[C@H]1c1cn(C)c2ccccc12.Cl | 130.6%
Cc1nc(C)n(CC2CCCN(CCC(=O)NC3CCCC3)C2)n1 (stereo not drawn) | 114.2%
CNC(=O)c1cnc(/C=C/c2cc(OC)c3c(c2)OCCO3)s1 | 15.86%
c1ccc2c(N3CCCC3Cn3cccn3)ncnc2c1 (stereo not drawn) | -8.877%
O=C(c1cccnc1-n1cncn1)N1CCc2ccccc2C1 | 12.03%
CN(Cc1nc2c(cnn2C)c(=O)[nH]1)Cc1ccccc1Cl | -1.712%
CN1CCN(C[C@H]2CC[C@@H](Cc3ccc4c(c3)OCO4)O2)CC1 | 5.044%
NC(=O)c1ccc(CNC2CCCSC2)cc1 (stereo not drawn) | -4.812%
COc1c(C)cc(C(C(=O)O)N(C)Cc2ccn[nH]2)cc1C (stereo not drawn) | -0.04634%
CN(Cc1cc(-c2ccncc2)no1)C(=O)[C@@H]1CSCN1C | 2.417%
Cc1nnc(CNC(C)c2cc(C)c(F)c(C)c2)s1 (stereo not drawn) | 61.57%
O=C(CCNc1ncc2c(n1)CCN2c1ccccc1)N1CCCC1 | 15.12%
O=c1oc(-c2cccs2)nn1CC(O)c1ccccc1 (stereo not drawn) | 2.258%
C=C(C)CNc1ccc(C(=O)N(CC)Cc2nccn2C)cn1 | -22.79%
COCCN1CCO[C@@H]2CN(Cc3ccc(C)s3)C[C@@H]2C1.O=C(O)C(F)(F)F.O=C(O)C(F)(F)F | -5.835%
COc1ncc(NC(=O)c2ccco2)c(OC)n1 | 4.719%
CC1(C(=O)N2CCN(c3ncccn3)CC2)CNCCO1 (stereo not drawn) | 48.6%
CC(C)Cc1cc(C(=O)N2CCC(N3CCCC3)CC2)cc(O)n1 | 3.394%
COC(C)C(=O)Nc1cc(C(=O)N2CCSCC2)ccc1C (stereo not drawn) | -22.96%
Cc1cc(NC(=O)CN2CCn3c(nnc3C3CC3)C2)n(C)n1 | -5.451%
N#Cc1ccc(CN2CCCCC2Cn2cncn2)c(F)c1 (stereo not drawn) | -2.215%
CSc1ccc2cc(CN(C)CCc3cn[nH]c3)c(=O)[nH]c2c1 | 4.017%
O=C(NCCNC1CCN(c2nccs2)CC1)c1cccs1 | -5.805%

SMILES | Percent Effect
Cn1c(=O)c2sccc2n(CC(=O)Nc2cccc(Cl)c2)c1=O | 134.9%
Cc1noc2nc(C3CCN(Cc4ccncc4)CC3)cc(C(F)F)c12 | -5.85%
Cc1nc(C)c(CC(=O)N2C[C@H]3CC[C@@H]2CN(C(=O)N(C)C)C3)c(=O)[nH]1 | -5.688%
CCCN(C(=O)c1cccnc1)c1nc2c(s1)CCc1c-2cnn1C | 53.11%
CCCS(=O)(=O)N1CCC(Nc2c(F)cc(C#N)cc2F)CC1 | 13.62%
CC(NC(=O)N(C)Cc1ccncc1)c1nncn1C (stereo not drawn) | 2.48%
OCCOc1ccc(NCc2cccc3cccnc23)cn1 | -13.71%
COC[C@@]12CCC[C@@H]1CN(C(=O)N1CCCC1)C2 | 106.2%
CC(C)N1CCC(c2cnc(-c3cncnc3)cn2)CC1 | 77.04%
CS(=O)(=O)c1ccc(CNCC2CCN(CCO)CC2)cc1 | -3.753%
O=C(NCC1CCOCC1)[C@H]1C[C@@H]2CCN(Cc3ccncc3)C[C@@H]2O1.O=C(O)C(F)(F)F.O=C(O)C(F)(F)F | 7.253%
COCCNC(=O)NCc1cc(-c2ccncc2)n(C2CCCC2)n1 | 117.5%
CCc1noc(C(C)N(C)Cc2cc(Br)ccc2OC)n1 (stereo not drawn) | 1.676%
N#Cc1cc(C#N)c(SCCC(=O)Nc2ccc(F)cc2)nc1N | -13.62%
O=C(NCC1(C(=O)O)CCC1)c1nnn(-c2ccc(F)cc2)c1C1CC1 | 4.547%
O=C(c1ccccc1)N1Cc2nccn2CC(Cn2ncccc2=O)C1 (stereo not drawn) | 106.9%
CCC[C@H]1CN(CCS(C)(=O)=O)C[C@@H]1NC(=O)c1cccnn1 | 3.679%
COC(=O)c1cccc(S(=O)(=O)Nc2ccc(F)c(C(N)=O)c2)c1 | -1.482%
O=C(c1ccc(F)cc1F)N1C[C@H]2CC[C@@H]1CN(Cc1ccccc1)C2 | -4.594%
Cc1nc(C)n(CC2CCCCN2CCCS(=O)(=O)N(C)C)n1 (stereo not drawn) | -10.86%
O=C(O)C(F)(F)F.O=C(c1cnccn1)N1CCOC2(CCCN(c3ncccc3F)C2)C1 (stereo not drawn) | 105%
c1cnc(NCc2n[nH]c3c2CCN(Cc2ccncc2)C3)nc1 | -7.099%
F[C@@H]1CN(Cc2ccccc2)C[C@@H]1OCc1nc2ccccc2[nH]1 | -3.249%
CC(=O)N1CCCC(C(=O)NCCc2ccc(F)c(Br)c2)C1 (stereo not drawn) | 78.71%
COCCCSc1ccc(NCc2scnc2C)cc1 | -22.23%

— ChEMBL document CHEMBL3988442, “University of Dundee, Small-Polar-MMV Screening Library” (2021)
